# CYP2C19 inhib = blocks human cytochrome P450 2C19; CYP2C19 Supersomes, luciferin-H EGE luminescence, 30 min; 21% of 96,000 active; AID 778; inhibition, % at 5 µM;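 active = CYP2C19 inhibition above a set limit at 5 µM in the primary screen, cut at about 50% in these data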;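 also: plate controls were negative control wells for no effect and 2.5 mM tranylcypromine positive control for full effect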
# CYP2C9 act = activators of human CYP2C9; P11712; recombinant CYP2C9, luciferin-H conversion, luminescence; stronger effect = higher value; factor 1 = untreated enzyme, 0 = blocked; activation factor at 5 µM; 1.4% of 96,000 active;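 active = activation factor of 2 or more for CYP2C9 at a 5 µM dose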;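 also: 0 = sulfaphenazole-blocked wells and 1 = vehicle-only wells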
# Target sequence (P11712 whole entry, looked up): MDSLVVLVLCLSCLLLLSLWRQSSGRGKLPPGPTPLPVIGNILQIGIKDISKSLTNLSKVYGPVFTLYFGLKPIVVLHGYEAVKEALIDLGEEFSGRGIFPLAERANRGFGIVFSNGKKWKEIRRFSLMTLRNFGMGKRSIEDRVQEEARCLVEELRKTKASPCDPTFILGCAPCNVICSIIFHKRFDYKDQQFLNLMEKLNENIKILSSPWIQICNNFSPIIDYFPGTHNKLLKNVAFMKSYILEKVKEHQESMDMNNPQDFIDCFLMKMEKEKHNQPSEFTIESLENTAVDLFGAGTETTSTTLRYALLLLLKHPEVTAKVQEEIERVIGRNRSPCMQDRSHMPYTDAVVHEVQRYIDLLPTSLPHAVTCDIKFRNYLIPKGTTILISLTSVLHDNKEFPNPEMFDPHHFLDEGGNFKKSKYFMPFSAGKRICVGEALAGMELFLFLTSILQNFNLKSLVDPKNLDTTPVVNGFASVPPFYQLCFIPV
# Measles CPE = protection of cells from measles virus. Measles virus-infected cells, CPE protection, absorbance. protection (pct of control), % at 4 µM. 1.5% of 140,000 active; in the data active = protection mostly above about 24%, no sharp cut-off; inactive = mostly below about 26%
# CYP2C9 inhib = blocks human cytochrome P450 2C9. P11712. inhibition, % at 5 µM. CYP2C9 Supersomes, luciferin-H conversion, luminescence. 20% of 96,000 active;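 active = blocking of liver enzyme CYP2C9 beyond about 50% at 5 µM, limit read from the data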
# CYP2C19 activ = increases human CYP2C19 enzyme activity; recombinant CYP2C19, luciferin-H EGE luminescence; stronger effect = higher value; 0 = fully inhibited enzyme, 1 = untreated enzyme; activation factor at 5 µM; 96,000 tested, under 10 active;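 active = activation factor of at least 2 at 5 µM in the primary screen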;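 also: 0 = wells with 2.5 mM tranylcypromine and 1 = vehicle-only wells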
# * marks the source's active call; other numbers are inactive results; . = no result shown. This is a sample that favours compounds with a hit; in the whole collection about 22% have one here.
SMILES,CYP2C19 inhib,CYP2C9 act,Measles CPE,CYP2C9 inhib,CYP2C19 activ
O=S(=O)(c1ccc(-c2csc(Nc3ccc(F)cc3)n2)cc1)N1CCCC1,.,.,9,.,.
Cc1noc(C)c1COc1cccc(C(=O)OCC(=O)N2CC(=O)Nc3ccccc32)c1,59*,0.4,2,63*,0.4
O=C(/C=C/c1cn(CC(O)CN2CCCCCC2)c2ccccc12)c1cccs1 (stereo not drawn),.,.,16,.,.
Cc1onc(-c2ccccc2)c1C(=O)Nc1ccc(N2CCOCC2)cc1,9,1.2,13,-16,0.9
O=c1[nH]c2c(s1)C(c1ccco1)C1C3CCC(C3)C1S2 (stereo not drawn),83*,0.6,3,38,0.2
Cn1c(C(=O)N2CCN(C3CCCCC3)CC2)cc2c(=O)n(C)c3ccccc3c21,-6,0.9,1,13,1.1
Cn1ncc(Cl)c1C(=O)Nc1ccc(Cl)cn1,.,.,28*,.,.
COc1cccc(-n2nc(C(=O)Nc3ccc4c(c3)OCO4)c3ccccc3c2=O)c1,42,0.1,14,90*,0.6
Cc1ccc(C)c(CSc2nnc(CCN)o2)c1,90*,0.3,20,74*,0.1
O=C(NCC1CCCO1)c1onc(CSc2cccc(Cl)c2)c1C(=O)O (stereo not drawn),28,0.5,16,55*,0.7
Cc1ccc(NCCC(=O)c2cccc([N+](=O)[O-])c2)c(C)c1,75*,0.6,5,38,0.2
Cn1c(OCc2ccc3c(c2)OCO3)nc2c1c(=O)n(Cc1ccc(Cl)c(Cl)c1)c(=O)n2C,36,0.2,10,80*,0.6
CCOc1ccc2c(c1)s/c(=N\S(=O)(=O)c1ccc(OC)cc1)n2C(F)F,61*,0.6,11,45,0.4
C=CCn1c(SCC(=O)Nc2cc(NC(C)=O)ccc2OC)nnc1-c1ccccn1,38,0.8,14,19,0.6
COCCNC(=O)C(c1ccc(C)o1)N(Cc1ccco1)C(=O)c1snc(C(N)=O)c1N (stereo not drawn),.,.,7,.,.
CN1CCN(S(=O)(=O)c2cc([N+](=O)[O-])ccc2N2CCCCCC2)CC1,56*,0.8,4,16,0.4
O=C(NCCCCCCNC(=O)OC1CCS(=O)(=O)C1)OC1CCS(=O)(=O)C1 (stereo not drawn),4,1,23,1,1
CCOC(=O)c1cc2occc2n1Cc1c(F)cccc1Cl,-16,1,23,-5,1.2
CCOC(=O)N1CCC(c2cc(=O)n3[nH]c(-c4ccccc4)cc3n2)CC1,-8,0.3,7,66*,1.1
Clc1ccc(CNC23CN4CN(CN(C4)C2)C3)c(Cl)c1,.,.,3,.,.
CC(=O)OCCSc1c(-c2ccccc2)c2cc(Cl)ccc2[nH]c1=O,.,.,8,.,.
CC(C)(C)c1ccc(-c2nnc(SCC(=O)Nc3sc4c(c3C#N)CCCC4)o2)cc1,.,.,20,.,.
COC(=O)[C@@H]1C(c2ccccc2)(c2ccccc2)[C@@]1(C)C(=O)OC,.,.,1,.,.
CCN(Cc1ccccc1)S(=O)(=O)c1ccc(C(=O)Nc2nnc(C3CC3)o2)cc1,2,0.1,4,88*,1
Cc1noc(NS(=O)(=O)c2ccc(NC(=O)COc3ccccc3)cc2)c1C,-6,0.7,8,29,1.1
SMILES,CYP2C19 inhib,CYP2C9 act,Measles CPE,CYP2C9 inhib,CYP2C19 activ
Cc1ccsc1/C=N/N1CCN(c2ccccc2)CC1,23,2.1*,4,-105,0.8
COc1ccc(-n2c(CCc3ccccc3)nnc2SCC(=O)NCc2ccccc2)cc1,50,0.5,11,47,0.5
COc1ccc(S(=O)(=O)N2CCC(C(=O)N3CCCC3)CC2)cc1,48,1.7,6,-67,0.5
CCC1(C)N([O-])C(C)=C(c2ccccc2)[N+]1=O (stereo not drawn),4,0.8,24,24,1
O=C(Nc1ccccc1N1CCCCC1)c1ccc(F)cc1,16,1,3,-1,0.8
Cc1nc(C(=O)Nc2cccc(Cl)c2)nn1-c1cc(OC(C)C)c(Cl)cc1Cl,62*,0.3,9,70*,0.4
CCOC(=O)C1=NN(c2cccc(C)c2)C2(S1)SC(C(C)=O)=C(C)N2c1ccccc1 (stereo not drawn),47,0.2,21,80*,0.5
Cn1cccc1CC(=O)NNC(=O)Nc1cccc(Cl)c1,.,.,10,.,.
CCCCNC(=O)Nc1ccc(Br)cn1,82*,0.5,9,52*,0.2
Cc1nc2ccc(-c3nc4cc(N)ccc4o3)cc2[nH]1,14,0.9,6,14,0.9
Cc1cccc(-n2nc3c(c2NC(=O)c2ccco2)CSC3)c1C,20,0.6,28*,42,0.8
O=C(Nc1cc(C(F)(F)F)ccc1Cl)C1CCN(c2nnc(-n3cccc3)s2)CC1,.,.,3,.,.
CCCc1cc(C(N)=O)c(NC(=O)c2ccoc2C)s1,67*,0.1,20,88*,0.3
CN1C(=O)C(CC(=O)Nc2ccc(F)cc2)N(CCCc2ccccc2)C1=S (stereo not drawn),60*,0.1,5,89*,0.4
CCOC1(C(F)(F)F)NC(=O)N(Cc2ccc(OC)cc2)C1=O (stereo not drawn),38,0.9,34*,14,0.6
O=C(CN1N=C(c2ccccc2)CCC1=O)NCc1ccco1,.,.,7,.,.
CCOc1ccccc1-n1nnnc1SCC(=O)NC(=O)Nc1ccc2c(c1)OCCO2,-7,1,4,-4,1.1
COc1ccc(NS(=O)(=O)c2ccc3c(c2)oc(=O)n3C)c(OC)c1,96*,0.7,2,30,0
CCn1cnc2c1c(=O)n(Cc1nnc3n1-c1ccccc1SC3)c(=O)n2Cc1ccccc1,28,0.8,3,25,0.7
CCCN(CCC)C(=O)CC(c1ccccc1)c1cc(Br)ccc1O (stereo not drawn),43,0.6,15,42,0.6
O=C(CSc1cn(CCNC(=O)c2ccc3ccccc3c2)c2ccccc12)NCc1ccco1,26,0.9,7,9,0.7
O=C(Nc1ccccc1-c1nnc(SCc2ccc(Cl)cc2)o1)c1ccccc1,-3,0.3,21,70*,1
COc1ccc(S(=O)(=O)N2CCC(C(=O)NCC(c3cccs3)N(C)C)CC2)cc1 (stereo not drawn),24,0.8,52*,17,0.8
O=S(=O)(NCC(c1cccnc1)N1CCN(c2ccccc2)CC1)c1cccs1 (stereo not drawn),92*,0.3,8,71*,0.1
Cc1ccc(/C=C/c2nc3ccccc3c(=O)n2CCc2ccccc2)cc1,.,.,61*,.,.
CCC(=O)NC1=C(C#N)C2(CCCC2)Cc2ccccc21,28,0.8,1,19,0.7
COc1ccc(NS(=O)(=O)c2ccc(OC)c3ccccc23)cn1,17,0.1,13,85*,0.8
